{
  "source": "PubChem BioAssay (EPA / NIEHS)",
  "note": "“And” between values parts separate entries of the source, which are not always exact repeats. Identical values can stand only once. A structure can be active in one record and inactive in another. The source made the active and inactive calls. Rule for the calls: active = hit-call score of the fitted dose curve at least 0.9, where 1 is the maximum; inactive = score below 0.9.",
  "data": [
    {"assay": "ATG_CMV_CIS: Attagene CIS-FACTORIAL HepG2 Assay for human CMV (Internal Marker) (AID 2282928);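 note: endpoint acts as a background internal control marker rather than a target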", "conditions": "HepG2 CMV promoter reporter, transcription factor profiling; actives raise or lower the signal", "protocol": "ATG_CIS is a cell-based, multiplexed-readout assay that uses HepG2, a human liver cell line, with measurements taken at 24 hours after chemical dosing in a 24-well plate.ATG_CMV_CIS is one of 52 assay component(s) measured or calculated from the ATG_CIS assay. It is designed to make measurements of mRNA induction, a form of inducible reporter, as detected with fluorescence intensity signals by Reverse transcription polymerase chain reaction (RT-PCR) and Capillary electrophoresis technology.Data from the assay component ATG_CMV_CIS was analyzed into 1 assay endpoint. This assay endpoint, ATG_CMV_CIS, was analyzed with bidirectional fitting relative to DMSO as the negative control and baseline of activity. Using a type of inducible reporter, measures of mRNA for gain or loss-of-signal activity can be used to understand the background control at the transcription factor-level as they relate to the gene . Furthermore, this assay endpoint can be referred to as a secondary readout, because this assay has produced multiple assay endpoints where this one serves a background control function. To generalize the intended target to other relatable targets, this assay endpoint is annotated to the background measurement intended target family, where the subfamily is internal marker.\nHuman liver HepG2 cells are transiently transfected with multiple reporter transcription units (MRTUs) in 6-well plates using FuGene 6 reagent (Roche; 3 ml FuGene/1 mg DNA). The MRTU constructs are regulated by a cis-regulating element (promoter). […] A major difference between the CIS and TRANS system is that in CIS activities of endogenous TFs are measured, whereas the TRANS assay evaluates changes in activities of exogenous, chimeric NR-Gal4 proteins. […] At the end of 24 hour incubation, total RNA was isolated using TriZol reagent (Invitrogen). The isolated RNA is then reverse-transcribed using oligo(dT) primer and Mo-MLV reverse transcriptase (Invitrogen) with DNAse I (Ambion) treatment for 30 min. The one-tenth of the produced cDNA was amplified by PCR using Taq DNA polymerase (Invitrogen) and two reporter sequence-specific primers. The PCR products were fluorescently labeled by primer extension with 6-arboxyfluorescein (6-FAM) 5'-labeled reporter sequence-specific primer (2 min at 95 C, 20 s at 68 C and 10 min at 72 C) and these products were digested with 5U of HpaI (New England Biolabs) for 2h at 37 C. The fragments were purified using Qiaquick PCR columns (Qiagen), analyzed on an ABI 3130xL genetic analyzer (Applied Biosystems) with peak positions identified by using a set of X-rhodamine (ROX)-labeled MapMarker1000 molecular weight standards (BioVentures). The raw capillary electrophoresis data was processed using Attagraph software (Attagene).", "values": [
      {"compound": "CCCCCCCCCOS(=O)(=O)O", "outcome": "inactive"},
      {"compound": "[Cu+]", "outcome": "inactive"},
      {"compound": "ClCCOCCOCCCl", "outcome": "inactive"},
      {"compound": "CC(C)=CCCC(C)=CC(=O)O", "outcome": "inactive"},
      {"compound": "O=C(O)c1ccccc1O", "outcome": "inactive"},
      {"compound": "C=C(C)CCCC(C)CCO", "note": "(stereo not given)", "outcome": "inactive"},
      {"compound": "CC1=CC(C)C(C=O)C(C)C1", "note": "(stereo not given) (tested in a mixture with another compound)", "outcome": "inactive"},
      {"compound": "OC[C@@H](O)[C@H](O)[C@@H](O)[C@@H](O)CO", "outcome": "inactive"},
      {"compound": "C=C(C)C(=O)OCCC(C)OC(=O)C(=C)C", "note": "(stereo not given)", "outcome": "inactive"},
      {"compound": "CC(=O)C1=C(C)[C@@H]2C[C@@]3(C1)[C@H](C)CC[C@H]3C2(C)C", "AC50": "68.8 µM (active)"},
      {"compound": "CCCCCCOc1ccc(O)cc1", "AC50": "33.4 µM (active)"},
      {"compound": "COc1ccccc1O", "outcome": "inactive"},
      {"compound": "OC[C@H]1O[C@@H](O[C@H]2[C@H](O)[C@@H](O)[C@H](O)O[C@@H]2CO)[C@H](O)[C@@H](O)[C@H]1O", "outcome": "inactive"},
      {"compound": "c1ccc2c(c1)-c1ccc3ccc4cccc5cc-2c1c3c45", "outcome": "inactive"},
      {"compound": "C=C(C)C(N)=O", "outcome": "inactive"},
      {"compound": "CCCCCCCC1CCCC1=O", "note": "(stereo not given)", "outcome": "inactive"},
      {"compound": "CC(C)Cc1ccccc1", "outcome": "inactive"},
      {"compound": "OCC=Cc1ccccc1", "outcome": "inactive"},
      {"compound": "CC(C)(C)c1ccc(S)cc1", "outcome": "inactive"},
      {"compound": "CCCCCc1cccc(=O)o1", "outcome": "inactive"},
      {"compound": "[O-]/[N+](=N\\O)c1ccccc1", "outcome": "inactive"},
      {"compound": "CCCc1ccc(N)cc1", "outcome": "inactive"},
      {"compound": "N#CCCNCCC#N", "outcome": "inactive"},
      {"compound": "O=C(c1ccc(OCCN2CCCCC2)cc1)c1c(-c2ccc(O)cc2)sc2cc(O)ccc12", "AC50": "14.8 µM (active) and 7.91 µM (active)", "outcome": "inactive"},
      {"compound": "C=CC(=O)OCC(CO)(COC(=O)C=C)COC(=O)C=C", "AC50": "5.31 µM (active)"},
      {"compound": "O=C(O)C1=NN(c2ccc(S(=O)(=O)O)cc2)C(=O)C1", "outcome": "inactive"},
      {"compound": "C=CC(C)(CCC=C(C)C)OC(=O)CC", "note": "(stereo not given)", "outcome": "inactive"},
      {"compound": "O=S1(=O)CC(Cl)(Cl)C(Cl)(Cl)C1", "AC50": "2.22 µM (active)"},
      {"compound": "CNC(=C[N+](=O)[O-])NCCSCc1ccc(CN(C)C)o1", "outcome": "inactive"},
      {"compound": "Nc1ccc(O)c(N)c1", "outcome": "inactive"},
      {"compound": "CC(C)C(=O)OCC=Cc1ccccc1", "outcome": "inactive"},
      {"compound": "CCCCCCCCCCCCOCCOS(=O)(=O)O", "outcome": "inactive"},
      {"compound": "CCCCCCCCSCc1cc(C)c(O)c(CSCCCCCCCC)c1", "outcome": "inactive"},
      {"compound": "CC(C)CCCC(C)(C)O", "outcome": "inactive"},
      {"compound": "CCCCCC1CCC(=O)O1", "note": "(stereo not given)", "outcome": "inactive"},
      {"compound": "CCCCCCCCCO", "outcome": "inactive"},
      {"compound": "Nc1ccc(N)c([N+](=O)[O-])c1", "AC50": "77.1 µM (active) [middle of 5 runs]"},
      {"compound": "CCCCOC(=O)C(C)OC(=O)CCC", "note": "(stereo not given)", "outcome": "inactive"},
      {"compound": "CCC=C(C)C=O", "outcome": "inactive"}
    ]}
  ]
}
